# PMC7862700, “An all-to-all approach to the identification of sequence-specific readers for epigenetic DNA modifications on cytosine”
# What was measured:
# Assay in all cases: DAPPL (digital affinity profiling via proximity ligation, sequencing); 10 mM Tris-HCl pH 7.5, 50 mM NaCl, 1 mM DTT, 4% glycerol, room temperature, 30 min; GST-TFs on glutathione beads, 16-mer random dsDNA library, 0.1% formaldehyde crosslink after washing; high values mean tight binding
# FEV = molecular target: T1, FEV (Homo sapiens, UniProt Q99581 1-238); conditions: protein: recombinant; tags: N-terminal GST; dsDNA, one strand shown
# T1 sequence: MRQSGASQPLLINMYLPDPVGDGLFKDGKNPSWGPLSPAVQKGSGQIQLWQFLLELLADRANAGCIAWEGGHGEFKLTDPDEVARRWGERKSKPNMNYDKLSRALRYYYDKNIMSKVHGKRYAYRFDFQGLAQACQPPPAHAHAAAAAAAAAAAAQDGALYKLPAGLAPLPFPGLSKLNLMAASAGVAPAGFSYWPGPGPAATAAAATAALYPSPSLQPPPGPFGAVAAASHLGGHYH
# How it was run: (§1)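 Human transcription factors were made in yeast as GST fusions, captured on glutathione beads and barcoded with DNA. With a tag-only sample included, the pool was incubated with 200 nmole of a random double-stranded 16-mer DNA library in Tris/NaCl/DTT/glycerol buffer at room temperature for 30 min, then crosslinked with 0.1% formaldehyde after washing, ligated by proximity, amplified and sequenced. For binding signal, each hexamer's read frequency for a factor is divided by its frequency for the tag-only sample.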
# ETV5 = ETV5 (Homo sapiens, UniProt P41161 1-510); conditions: protein: recombinant; tags: N-terminal GST; dsDNA, one strand shown
# How it was run: as §1
# HSF1 = HSF1 (Homo sapiens, UniProt Q00613 1-529); conditions: protein: recombinant; tags: N-terminal GST; chain copies: 3; dsDNA, one strand shown
# How it was run: as §1
# SPIC = molecular target: T2, SPIC (Homo sapiens, UniProt Q8N5J4 1-248); conditions: protein: recombinant; tags: N-terminal GST; dsDNA, one strand shown
# T2 sequence: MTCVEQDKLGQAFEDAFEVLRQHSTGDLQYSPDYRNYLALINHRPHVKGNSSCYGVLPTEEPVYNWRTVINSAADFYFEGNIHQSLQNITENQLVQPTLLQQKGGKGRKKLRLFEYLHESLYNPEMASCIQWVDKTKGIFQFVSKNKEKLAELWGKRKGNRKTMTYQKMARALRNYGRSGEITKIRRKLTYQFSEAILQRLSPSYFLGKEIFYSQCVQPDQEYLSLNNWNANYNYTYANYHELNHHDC
# How it was run: as §1
# ELF4 = ELF4 (Homo sapiens, UniProt Q99607 1-663); conditions: protein: recombinant; tags: N-terminal GST; dsDNA, one strand shown
# How it was run: as §1
# ELK4 = molecular target: T3, ELK4 (Homo sapiens, UniProt P28324-2 1-405); conditions: protein: recombinant; tags: N-terminal GST; dsDNA, one strand shown
# T3 sequence: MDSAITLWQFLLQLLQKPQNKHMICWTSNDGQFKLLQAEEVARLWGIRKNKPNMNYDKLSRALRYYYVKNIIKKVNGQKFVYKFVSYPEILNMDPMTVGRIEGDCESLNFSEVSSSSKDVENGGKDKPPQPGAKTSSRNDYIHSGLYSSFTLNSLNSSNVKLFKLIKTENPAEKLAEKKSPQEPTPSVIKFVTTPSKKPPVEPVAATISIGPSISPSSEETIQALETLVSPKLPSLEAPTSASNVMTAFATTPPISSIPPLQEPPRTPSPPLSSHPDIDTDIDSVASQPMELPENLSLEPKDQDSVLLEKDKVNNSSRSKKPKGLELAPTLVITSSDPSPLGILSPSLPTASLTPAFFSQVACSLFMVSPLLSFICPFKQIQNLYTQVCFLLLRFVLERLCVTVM
# How it was run: as §1
# ETV2 = molecular target: T4, ETV2 (Homo sapiens, UniProt O00321 1-342); conditions: protein: recombinant; tags: N-terminal GST; dsDNA, one strand shown
# T4 sequence: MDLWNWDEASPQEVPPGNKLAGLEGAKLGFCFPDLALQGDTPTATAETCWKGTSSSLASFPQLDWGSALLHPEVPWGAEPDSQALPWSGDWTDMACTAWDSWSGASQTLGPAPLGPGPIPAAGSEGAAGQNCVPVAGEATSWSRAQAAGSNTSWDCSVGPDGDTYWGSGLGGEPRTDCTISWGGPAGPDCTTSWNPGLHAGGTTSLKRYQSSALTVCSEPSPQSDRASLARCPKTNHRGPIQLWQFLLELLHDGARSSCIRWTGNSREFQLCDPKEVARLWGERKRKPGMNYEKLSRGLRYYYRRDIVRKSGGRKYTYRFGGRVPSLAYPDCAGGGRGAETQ
# How it was run: as §1
# ELF3 = molecular target: T5, ELF3 (Homo sapiens, UniProt P78545 1-371); conditions: protein: recombinant; tags: N-terminal GST; dsDNA, one strand shown
# T5 sequence: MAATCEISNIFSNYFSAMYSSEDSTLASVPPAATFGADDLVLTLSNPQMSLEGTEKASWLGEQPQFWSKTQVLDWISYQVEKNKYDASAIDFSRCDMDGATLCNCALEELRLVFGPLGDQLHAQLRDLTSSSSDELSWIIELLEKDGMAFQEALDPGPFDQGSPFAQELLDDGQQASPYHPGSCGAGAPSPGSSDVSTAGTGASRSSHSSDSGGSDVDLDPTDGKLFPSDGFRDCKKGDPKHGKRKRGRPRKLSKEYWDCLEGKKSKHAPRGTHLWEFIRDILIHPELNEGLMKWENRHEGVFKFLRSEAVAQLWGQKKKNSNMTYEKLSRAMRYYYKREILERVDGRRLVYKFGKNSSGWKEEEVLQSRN
# How it was run: as §1
# CRX = CRX (Homo sapiens, UniProt O43186 1-299); conditions: protein: recombinant; tags: N-terminal GST; dsDNA, one strand shown
# How it was run: as §1
# ETV1 = ETV1 (Homo sapiens, UniProt P50549 1-477); conditions: protein: recombinant; tags: N-terminal GST; dsDNA, one strand shown
# How it was run: as §1
# ERF = molecular target: T6, ERF (Homo sapiens, UniProt P50548 1-548); conditions: protein: recombinant; tags: N-terminal GST; dsDNA, one strand shown
# T6 sequence: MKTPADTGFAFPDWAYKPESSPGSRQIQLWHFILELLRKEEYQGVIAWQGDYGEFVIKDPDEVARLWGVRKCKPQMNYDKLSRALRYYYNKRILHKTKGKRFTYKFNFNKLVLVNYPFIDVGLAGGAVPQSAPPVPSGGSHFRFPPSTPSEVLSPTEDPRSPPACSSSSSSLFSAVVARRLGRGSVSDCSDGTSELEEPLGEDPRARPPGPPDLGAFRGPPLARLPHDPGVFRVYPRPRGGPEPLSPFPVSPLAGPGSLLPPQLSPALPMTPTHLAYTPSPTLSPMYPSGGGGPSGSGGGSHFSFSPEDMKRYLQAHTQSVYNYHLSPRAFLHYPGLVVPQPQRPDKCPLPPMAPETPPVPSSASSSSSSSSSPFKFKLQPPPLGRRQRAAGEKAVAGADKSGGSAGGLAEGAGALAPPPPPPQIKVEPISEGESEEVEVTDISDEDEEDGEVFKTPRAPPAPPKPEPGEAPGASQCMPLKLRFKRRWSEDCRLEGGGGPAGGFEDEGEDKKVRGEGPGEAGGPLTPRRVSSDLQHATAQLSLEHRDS
# How it was run: as §1
# ETV3L = molecular target: T7, ETV3L (Homo sapiens, UniProt Q6ZN32 1-361); conditions: protein: recombinant; tags: N-terminal GST; dsDNA, one strand shown
# T7 sequence: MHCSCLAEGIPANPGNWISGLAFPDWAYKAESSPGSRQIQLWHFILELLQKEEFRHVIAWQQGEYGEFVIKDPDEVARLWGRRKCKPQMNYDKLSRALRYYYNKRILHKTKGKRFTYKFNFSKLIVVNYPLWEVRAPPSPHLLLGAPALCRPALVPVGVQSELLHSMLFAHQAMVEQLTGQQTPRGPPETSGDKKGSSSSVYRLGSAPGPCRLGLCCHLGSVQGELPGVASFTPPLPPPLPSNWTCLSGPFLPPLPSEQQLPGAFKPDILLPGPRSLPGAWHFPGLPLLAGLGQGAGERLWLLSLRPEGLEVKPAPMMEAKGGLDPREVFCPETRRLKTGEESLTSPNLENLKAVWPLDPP
# How it was run: as §1
# ETS2 = molecular target: T8, ETS2 (Homo sapiens, UniProt P15036 1-469); conditions: protein: recombinant; tags: N-terminal GST; dsDNA, one strand shown
# T8 sequence: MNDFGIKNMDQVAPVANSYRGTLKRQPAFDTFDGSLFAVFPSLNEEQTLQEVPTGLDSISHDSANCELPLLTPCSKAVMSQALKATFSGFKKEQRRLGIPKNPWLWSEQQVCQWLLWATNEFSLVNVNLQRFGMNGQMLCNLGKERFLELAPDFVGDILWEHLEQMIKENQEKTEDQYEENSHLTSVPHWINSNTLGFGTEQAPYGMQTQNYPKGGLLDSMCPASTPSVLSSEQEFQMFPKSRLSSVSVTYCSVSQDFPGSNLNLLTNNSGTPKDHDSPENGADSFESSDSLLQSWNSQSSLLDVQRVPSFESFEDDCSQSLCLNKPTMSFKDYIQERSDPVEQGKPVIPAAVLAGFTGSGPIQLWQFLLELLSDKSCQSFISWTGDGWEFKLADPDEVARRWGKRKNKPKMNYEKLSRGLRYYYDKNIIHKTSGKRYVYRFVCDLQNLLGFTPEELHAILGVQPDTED
# How it was run: as §1
# SPDEF = molecular target: T9, SPDEF (Homo sapiens, UniProt O95238 1-335); conditions: protein: recombinant; tags: N-terminal GST; dsDNA, one strand shown
# T9 sequence: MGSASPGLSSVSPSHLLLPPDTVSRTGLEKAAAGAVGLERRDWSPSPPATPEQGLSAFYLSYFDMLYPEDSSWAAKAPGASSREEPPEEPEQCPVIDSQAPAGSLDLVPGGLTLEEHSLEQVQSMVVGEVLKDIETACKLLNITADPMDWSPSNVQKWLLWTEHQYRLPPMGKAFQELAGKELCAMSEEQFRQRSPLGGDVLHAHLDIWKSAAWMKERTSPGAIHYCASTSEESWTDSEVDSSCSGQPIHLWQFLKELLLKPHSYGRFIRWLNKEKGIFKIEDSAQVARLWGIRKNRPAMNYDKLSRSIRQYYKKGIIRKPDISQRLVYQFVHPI
# How it was run: as §1
# ETV7 = molecular target: T10, ETV7 (Homo sapiens, UniProt Q9Y603 1-341); conditions: protein: recombinant; tags: N-terminal GST; dsDNA, one strand shown
# T10 sequence: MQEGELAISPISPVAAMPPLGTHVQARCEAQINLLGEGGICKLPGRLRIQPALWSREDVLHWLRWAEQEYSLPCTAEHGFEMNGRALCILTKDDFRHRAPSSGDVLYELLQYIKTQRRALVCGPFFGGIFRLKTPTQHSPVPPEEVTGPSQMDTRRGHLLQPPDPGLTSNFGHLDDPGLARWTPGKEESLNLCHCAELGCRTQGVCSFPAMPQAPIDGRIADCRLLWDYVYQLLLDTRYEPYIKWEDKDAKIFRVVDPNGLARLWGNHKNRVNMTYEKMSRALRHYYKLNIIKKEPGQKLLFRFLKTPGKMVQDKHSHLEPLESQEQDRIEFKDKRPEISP
# How it was run: as §1
# ELF5 = molecular target: T11, ELF5 (Homo sapiens, UniProt Q9UKW6-2 1-255); conditions: protein: recombinant; tags: N-terminal GST; dsDNA, one strand shown
# T11 sequence: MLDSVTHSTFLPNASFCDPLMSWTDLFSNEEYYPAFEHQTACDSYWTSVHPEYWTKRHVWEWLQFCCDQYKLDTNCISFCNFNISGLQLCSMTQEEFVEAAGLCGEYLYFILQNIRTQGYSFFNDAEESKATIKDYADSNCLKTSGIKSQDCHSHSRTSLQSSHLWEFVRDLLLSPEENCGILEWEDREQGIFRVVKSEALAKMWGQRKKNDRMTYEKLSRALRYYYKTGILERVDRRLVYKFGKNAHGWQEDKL
# How it was run: as §1
# ETV3 = molecular target: T12, ETV3 (Homo sapiens, UniProt P41162-2 1-143); conditions: protein: recombinant; tags: N-terminal GST; dsDNA, one strand shown
# T12 sequence: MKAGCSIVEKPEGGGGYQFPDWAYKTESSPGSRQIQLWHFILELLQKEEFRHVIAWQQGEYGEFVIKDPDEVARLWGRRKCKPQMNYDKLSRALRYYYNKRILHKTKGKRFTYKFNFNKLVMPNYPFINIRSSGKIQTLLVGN
# How it was run: as §1
# ETV6 = ETV6 (Homo sapiens, UniProt P41212 1-452); conditions: protein: recombinant; tags: N-terminal GST; dsDNA, one strand shown
# How it was run: as §1
# Sequence of ELF4 (Q99607 whole entry): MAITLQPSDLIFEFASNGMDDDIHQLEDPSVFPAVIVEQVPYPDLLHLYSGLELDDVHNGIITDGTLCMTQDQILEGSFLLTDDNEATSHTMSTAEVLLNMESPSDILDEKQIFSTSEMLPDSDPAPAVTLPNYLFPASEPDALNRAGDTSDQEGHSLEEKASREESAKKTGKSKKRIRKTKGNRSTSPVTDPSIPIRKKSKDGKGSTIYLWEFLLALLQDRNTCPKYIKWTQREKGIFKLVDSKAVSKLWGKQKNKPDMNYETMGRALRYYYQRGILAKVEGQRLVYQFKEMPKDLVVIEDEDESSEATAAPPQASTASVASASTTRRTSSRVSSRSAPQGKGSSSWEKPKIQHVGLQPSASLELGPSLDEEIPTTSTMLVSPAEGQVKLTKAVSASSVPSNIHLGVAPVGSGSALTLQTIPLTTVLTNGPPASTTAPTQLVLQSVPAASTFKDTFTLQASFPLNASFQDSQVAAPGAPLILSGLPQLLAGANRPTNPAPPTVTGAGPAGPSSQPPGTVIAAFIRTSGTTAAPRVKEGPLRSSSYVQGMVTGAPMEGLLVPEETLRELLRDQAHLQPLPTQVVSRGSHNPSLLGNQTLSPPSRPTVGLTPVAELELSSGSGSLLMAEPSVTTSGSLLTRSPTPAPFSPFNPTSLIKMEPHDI
# Sequence of CRX (O43186 whole entry): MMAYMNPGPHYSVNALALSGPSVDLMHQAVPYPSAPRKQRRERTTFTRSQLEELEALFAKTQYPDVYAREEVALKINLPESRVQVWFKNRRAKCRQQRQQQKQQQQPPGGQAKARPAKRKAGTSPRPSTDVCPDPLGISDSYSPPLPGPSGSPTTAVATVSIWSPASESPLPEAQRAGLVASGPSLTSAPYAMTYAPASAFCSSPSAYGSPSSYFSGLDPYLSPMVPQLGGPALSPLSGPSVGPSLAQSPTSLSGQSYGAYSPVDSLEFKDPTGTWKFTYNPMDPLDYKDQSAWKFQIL
# Sequence of ETV6 (P41212 whole entry): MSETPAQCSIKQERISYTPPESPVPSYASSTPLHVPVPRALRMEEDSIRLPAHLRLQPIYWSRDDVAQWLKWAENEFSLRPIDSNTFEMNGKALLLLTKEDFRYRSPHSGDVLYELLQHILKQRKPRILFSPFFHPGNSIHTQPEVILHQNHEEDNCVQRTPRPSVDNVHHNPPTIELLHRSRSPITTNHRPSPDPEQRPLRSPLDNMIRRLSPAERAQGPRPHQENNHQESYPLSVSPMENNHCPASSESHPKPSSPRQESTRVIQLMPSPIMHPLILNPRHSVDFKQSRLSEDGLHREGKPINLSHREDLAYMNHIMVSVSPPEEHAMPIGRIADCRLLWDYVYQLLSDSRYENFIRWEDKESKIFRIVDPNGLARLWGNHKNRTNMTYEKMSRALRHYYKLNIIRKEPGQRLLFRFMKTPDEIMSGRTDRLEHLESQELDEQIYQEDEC
# Sequence of ETV5 (P41161 whole entry): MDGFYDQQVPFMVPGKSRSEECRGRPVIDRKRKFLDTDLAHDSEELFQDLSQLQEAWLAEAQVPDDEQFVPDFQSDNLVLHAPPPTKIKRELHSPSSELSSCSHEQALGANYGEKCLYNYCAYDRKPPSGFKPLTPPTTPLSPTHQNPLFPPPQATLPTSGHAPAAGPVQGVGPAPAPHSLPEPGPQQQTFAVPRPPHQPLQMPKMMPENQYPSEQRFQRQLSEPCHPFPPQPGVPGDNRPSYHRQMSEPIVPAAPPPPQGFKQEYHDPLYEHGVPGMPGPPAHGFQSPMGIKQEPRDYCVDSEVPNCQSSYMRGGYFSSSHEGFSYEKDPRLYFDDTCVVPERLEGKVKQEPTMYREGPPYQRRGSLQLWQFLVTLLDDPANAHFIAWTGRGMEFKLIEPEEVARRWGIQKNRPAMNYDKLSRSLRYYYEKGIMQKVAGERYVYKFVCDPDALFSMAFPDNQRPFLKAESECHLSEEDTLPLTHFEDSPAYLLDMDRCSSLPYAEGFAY
# Sequence of HSF1 (Q00613 whole entry): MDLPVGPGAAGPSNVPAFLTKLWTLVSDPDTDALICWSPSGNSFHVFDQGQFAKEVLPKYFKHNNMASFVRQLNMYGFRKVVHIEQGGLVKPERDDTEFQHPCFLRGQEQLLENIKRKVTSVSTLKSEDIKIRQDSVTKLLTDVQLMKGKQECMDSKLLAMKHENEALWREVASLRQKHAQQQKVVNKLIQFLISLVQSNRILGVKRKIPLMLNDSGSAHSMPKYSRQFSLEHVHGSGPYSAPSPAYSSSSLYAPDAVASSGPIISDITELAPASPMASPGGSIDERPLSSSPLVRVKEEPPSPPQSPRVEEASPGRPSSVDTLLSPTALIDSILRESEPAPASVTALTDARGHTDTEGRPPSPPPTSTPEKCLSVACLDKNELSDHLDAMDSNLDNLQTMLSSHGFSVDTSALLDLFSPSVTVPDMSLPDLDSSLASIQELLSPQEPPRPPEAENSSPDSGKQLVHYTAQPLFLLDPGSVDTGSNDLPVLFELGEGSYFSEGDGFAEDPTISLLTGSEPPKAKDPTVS
# Sequence of ETV1 (P50549 whole entry): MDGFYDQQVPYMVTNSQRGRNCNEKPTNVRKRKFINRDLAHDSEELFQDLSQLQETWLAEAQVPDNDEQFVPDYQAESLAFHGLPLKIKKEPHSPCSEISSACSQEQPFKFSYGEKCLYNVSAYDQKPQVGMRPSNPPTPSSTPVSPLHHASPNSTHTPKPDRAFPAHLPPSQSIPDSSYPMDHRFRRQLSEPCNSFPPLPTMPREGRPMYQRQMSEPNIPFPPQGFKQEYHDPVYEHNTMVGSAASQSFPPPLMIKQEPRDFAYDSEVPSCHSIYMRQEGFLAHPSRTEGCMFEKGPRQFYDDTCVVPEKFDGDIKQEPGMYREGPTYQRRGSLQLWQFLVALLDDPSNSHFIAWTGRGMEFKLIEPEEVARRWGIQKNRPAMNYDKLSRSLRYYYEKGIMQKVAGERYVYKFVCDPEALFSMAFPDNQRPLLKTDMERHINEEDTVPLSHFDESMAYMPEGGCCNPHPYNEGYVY
sequence,measurement,setting,value
TTCAAG,binding signal,FEV,"1.2 fold enrichment (6-mer frequency, TF over GST control)"
same,binding signal,ETV5,"1.23 fold enrichment (6-mer frequency, TF over GST control)"
same,binding signal,HSF1,"1.49 fold enrichment (6-mer frequency, TF over GST control)"
same,binding signal,SPIC,"1.24 fold enrichment (6-mer frequency, TF over GST control)"
same,binding signal,ELF4,"1.29 fold enrichment (6-mer frequency, TF over GST control)"
same,binding signal,ELK4,"1.32 fold enrichment (6-mer frequency, TF over GST control)"
same,binding signal,ETV2,"1.1 fold enrichment (6-mer frequency, TF over GST control)"
same,binding signal,ELF3,"1.23 fold enrichment (6-mer frequency, TF over GST control)"
same,binding signal,CRX,"1.18 fold enrichment (6-mer frequency, TF over GST control)"
same,binding signal,ETV1,"1.29 fold enrichment (6-mer frequency, TF over GST control)"
same,binding signal,ERF,"1.27 fold enrichment (6-mer frequency, TF over GST control)"
same,binding signal,ETV3L,"1.31 fold enrichment (6-mer frequency, TF over GST control)"
same,binding signal,ETS2,"1.21 fold enrichment (6-mer frequency, TF over GST control)"
same,binding signal,SPDEF,"1.31 fold enrichment (6-mer frequency, TF over GST control)"
same,binding signal,ETV7,"1.28 fold enrichment (6-mer frequency, TF over GST control)"
same,binding signal,ELF5,"1.18 fold enrichment (6-mer frequency, TF over GST control)"
same,binding signal,ETV3,"1.42 fold enrichment (6-mer frequency, TF over GST control)"
same,binding signal,ETV6,"1.26 fold enrichment (6-mer frequency, TF over GST control)"
